The results in this text go back to the supplement of paper PMC10849652.

About 7,900 targets were measured; listed, in parts, are those with a hit and a random draw of the rest. About 0.6% of all pairs of compound and target were hits. Unmarked numbers belong to inactive results.

Chain of UniProt Q9P0T7 (Q9P0T7 whole entry, looked up): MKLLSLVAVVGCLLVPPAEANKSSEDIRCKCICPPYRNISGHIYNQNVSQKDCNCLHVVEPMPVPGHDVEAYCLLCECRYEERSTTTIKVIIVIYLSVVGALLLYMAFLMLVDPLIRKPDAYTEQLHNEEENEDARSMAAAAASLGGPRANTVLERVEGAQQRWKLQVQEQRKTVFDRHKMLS
Chain of UniProt Q9Y5L0 (Q9Y5L0 whole entry, looked up): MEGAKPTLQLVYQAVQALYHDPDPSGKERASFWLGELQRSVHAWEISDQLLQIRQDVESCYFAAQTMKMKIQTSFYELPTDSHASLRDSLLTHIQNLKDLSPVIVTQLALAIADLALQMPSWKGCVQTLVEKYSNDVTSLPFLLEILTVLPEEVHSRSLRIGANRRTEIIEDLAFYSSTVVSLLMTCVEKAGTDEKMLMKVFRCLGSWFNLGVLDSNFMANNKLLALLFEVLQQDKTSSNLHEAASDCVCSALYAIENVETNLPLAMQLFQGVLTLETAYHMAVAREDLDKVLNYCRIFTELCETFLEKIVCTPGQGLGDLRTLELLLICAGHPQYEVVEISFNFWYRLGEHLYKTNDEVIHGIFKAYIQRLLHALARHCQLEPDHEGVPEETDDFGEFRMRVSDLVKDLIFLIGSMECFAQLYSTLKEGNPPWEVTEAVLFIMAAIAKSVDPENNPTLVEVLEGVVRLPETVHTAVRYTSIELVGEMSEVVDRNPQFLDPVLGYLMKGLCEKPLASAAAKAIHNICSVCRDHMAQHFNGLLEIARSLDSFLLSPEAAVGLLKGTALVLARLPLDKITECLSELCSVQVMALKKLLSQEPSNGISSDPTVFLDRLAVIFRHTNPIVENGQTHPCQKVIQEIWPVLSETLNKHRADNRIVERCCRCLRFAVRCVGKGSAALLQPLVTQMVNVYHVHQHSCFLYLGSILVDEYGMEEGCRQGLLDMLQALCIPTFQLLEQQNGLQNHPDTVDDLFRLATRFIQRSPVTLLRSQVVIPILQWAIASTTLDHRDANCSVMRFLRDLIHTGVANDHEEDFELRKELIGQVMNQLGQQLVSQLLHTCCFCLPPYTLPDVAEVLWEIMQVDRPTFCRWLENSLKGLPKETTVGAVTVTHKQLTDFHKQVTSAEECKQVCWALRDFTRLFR
Chain of UniProt Q96AX1 (Q96AX1 whole entry, looked up): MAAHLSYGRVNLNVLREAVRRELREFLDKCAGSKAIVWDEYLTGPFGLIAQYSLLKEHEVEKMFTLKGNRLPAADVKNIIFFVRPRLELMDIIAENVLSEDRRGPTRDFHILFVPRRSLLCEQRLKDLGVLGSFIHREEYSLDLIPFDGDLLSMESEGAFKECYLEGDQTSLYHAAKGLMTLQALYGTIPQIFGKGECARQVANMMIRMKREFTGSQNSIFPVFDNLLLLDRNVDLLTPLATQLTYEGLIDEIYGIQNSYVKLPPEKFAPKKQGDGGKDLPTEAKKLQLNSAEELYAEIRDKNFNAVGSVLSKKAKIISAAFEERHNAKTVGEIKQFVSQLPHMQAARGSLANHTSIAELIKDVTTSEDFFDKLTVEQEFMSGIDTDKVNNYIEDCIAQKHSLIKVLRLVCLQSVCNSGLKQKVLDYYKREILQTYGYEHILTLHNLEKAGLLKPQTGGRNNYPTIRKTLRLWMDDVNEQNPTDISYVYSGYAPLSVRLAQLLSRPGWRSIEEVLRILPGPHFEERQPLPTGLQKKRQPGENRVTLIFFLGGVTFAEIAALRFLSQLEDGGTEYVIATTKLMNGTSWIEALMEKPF
Chain of UniProt Q8WVY7 (Q8WVY7 whole entry, looked up): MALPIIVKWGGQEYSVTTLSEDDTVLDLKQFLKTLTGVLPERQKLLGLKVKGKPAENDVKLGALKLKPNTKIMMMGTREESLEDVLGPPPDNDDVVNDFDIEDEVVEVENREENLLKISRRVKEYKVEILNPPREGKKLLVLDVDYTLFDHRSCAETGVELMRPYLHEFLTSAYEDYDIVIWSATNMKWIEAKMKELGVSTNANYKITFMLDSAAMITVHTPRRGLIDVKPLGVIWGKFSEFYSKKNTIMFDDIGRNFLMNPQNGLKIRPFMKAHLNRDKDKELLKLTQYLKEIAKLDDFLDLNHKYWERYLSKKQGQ
Chain of UniProt Q96K49 (Q96K49 whole entry, looked up): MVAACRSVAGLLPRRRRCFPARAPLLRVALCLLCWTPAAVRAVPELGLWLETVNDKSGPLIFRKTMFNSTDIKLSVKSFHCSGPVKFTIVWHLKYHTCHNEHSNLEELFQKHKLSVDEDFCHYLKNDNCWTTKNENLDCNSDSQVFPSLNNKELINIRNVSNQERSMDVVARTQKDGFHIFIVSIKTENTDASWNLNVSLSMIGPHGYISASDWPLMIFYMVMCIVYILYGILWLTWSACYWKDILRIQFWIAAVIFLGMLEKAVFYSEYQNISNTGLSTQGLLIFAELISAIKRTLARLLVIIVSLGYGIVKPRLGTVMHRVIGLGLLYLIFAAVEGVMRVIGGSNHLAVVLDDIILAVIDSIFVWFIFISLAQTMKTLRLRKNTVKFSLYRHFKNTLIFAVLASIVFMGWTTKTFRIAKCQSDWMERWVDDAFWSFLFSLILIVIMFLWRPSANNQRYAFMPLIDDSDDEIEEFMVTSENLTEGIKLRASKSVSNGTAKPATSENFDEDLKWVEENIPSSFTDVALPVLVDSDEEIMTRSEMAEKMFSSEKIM
Chain of UniProt Q9NV66 (Q9NV66 whole entry, looked up): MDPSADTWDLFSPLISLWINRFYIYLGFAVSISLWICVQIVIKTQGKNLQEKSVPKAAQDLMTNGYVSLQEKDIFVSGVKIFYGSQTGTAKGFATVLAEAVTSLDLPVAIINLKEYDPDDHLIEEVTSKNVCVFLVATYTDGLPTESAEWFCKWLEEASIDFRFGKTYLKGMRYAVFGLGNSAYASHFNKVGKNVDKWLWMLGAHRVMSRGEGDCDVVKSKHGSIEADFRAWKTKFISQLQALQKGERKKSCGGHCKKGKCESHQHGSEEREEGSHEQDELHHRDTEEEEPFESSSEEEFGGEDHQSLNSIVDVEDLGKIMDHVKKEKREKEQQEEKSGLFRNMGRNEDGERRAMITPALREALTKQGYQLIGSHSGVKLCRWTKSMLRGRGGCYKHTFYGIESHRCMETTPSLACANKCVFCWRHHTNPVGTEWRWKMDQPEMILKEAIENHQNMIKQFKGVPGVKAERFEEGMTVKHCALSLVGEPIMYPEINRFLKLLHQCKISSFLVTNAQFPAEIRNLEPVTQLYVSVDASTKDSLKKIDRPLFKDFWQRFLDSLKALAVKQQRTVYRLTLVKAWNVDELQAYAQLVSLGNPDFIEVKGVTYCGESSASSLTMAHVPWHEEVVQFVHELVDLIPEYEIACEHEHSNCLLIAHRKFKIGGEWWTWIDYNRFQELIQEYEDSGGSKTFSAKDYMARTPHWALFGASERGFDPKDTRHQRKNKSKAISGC
Chain of UniProt Q8N4H5 (Q8N4H5 whole entry, looked up): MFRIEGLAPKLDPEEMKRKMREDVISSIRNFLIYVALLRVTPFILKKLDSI
Chain of UniProt Q9P253 (Q9P253 whole entry, looked up): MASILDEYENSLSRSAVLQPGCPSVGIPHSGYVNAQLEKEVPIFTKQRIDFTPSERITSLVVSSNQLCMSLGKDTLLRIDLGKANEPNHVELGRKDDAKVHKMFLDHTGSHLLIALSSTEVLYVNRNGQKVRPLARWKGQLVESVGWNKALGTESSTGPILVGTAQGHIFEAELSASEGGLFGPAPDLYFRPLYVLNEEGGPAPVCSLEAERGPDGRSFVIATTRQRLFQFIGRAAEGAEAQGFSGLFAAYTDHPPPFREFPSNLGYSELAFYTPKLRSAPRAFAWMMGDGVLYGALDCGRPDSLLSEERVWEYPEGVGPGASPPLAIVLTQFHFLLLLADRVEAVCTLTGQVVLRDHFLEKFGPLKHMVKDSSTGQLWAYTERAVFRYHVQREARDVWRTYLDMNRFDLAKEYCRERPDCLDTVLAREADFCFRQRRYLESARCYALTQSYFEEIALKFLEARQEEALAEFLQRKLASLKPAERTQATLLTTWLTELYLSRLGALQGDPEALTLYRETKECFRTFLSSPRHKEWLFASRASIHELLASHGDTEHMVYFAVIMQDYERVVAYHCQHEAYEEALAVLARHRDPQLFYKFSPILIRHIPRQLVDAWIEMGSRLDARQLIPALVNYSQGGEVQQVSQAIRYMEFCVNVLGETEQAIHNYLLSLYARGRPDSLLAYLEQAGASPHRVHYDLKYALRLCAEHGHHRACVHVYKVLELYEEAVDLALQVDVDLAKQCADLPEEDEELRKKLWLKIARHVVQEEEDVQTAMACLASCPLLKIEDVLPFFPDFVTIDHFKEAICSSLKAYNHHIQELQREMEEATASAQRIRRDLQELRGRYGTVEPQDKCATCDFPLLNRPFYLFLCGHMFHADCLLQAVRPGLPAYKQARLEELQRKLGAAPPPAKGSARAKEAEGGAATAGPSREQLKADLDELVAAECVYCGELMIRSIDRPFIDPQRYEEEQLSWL
Chain of UniProt P30291 (P30291 whole entry, looked up): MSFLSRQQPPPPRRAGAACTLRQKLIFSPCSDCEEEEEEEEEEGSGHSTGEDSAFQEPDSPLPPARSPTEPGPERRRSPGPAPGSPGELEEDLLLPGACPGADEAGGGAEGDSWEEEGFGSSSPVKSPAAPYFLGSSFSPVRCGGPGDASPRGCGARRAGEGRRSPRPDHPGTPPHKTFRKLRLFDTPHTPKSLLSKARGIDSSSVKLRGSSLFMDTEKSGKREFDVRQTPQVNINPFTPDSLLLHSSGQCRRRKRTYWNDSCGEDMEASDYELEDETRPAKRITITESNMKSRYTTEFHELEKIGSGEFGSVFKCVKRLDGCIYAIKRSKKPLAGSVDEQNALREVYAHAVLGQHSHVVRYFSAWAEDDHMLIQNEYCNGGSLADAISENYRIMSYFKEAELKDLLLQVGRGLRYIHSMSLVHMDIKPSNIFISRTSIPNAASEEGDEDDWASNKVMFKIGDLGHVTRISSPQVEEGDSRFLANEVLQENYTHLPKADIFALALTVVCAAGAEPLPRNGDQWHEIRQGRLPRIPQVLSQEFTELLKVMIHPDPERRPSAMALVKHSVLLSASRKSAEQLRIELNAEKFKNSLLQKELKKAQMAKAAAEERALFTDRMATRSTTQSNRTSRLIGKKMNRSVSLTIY

Compound in the first experiment: CO[C@H]1C[C@@H]2CC[C@@H](C)[C@@](O)(O2)C(=O)C(=O)N2CCCC[C@H]2C(=O)O[C@H]([C@H](C)C[C@@H]2CC[C@H](n3cnnn3)[C@H](OC)C2)CC(=O)[C@H](C)/C=C(\C)[C@@H](O)[C@@H](OC)C(=O)[C@H](C)C[C@H](C)/C=C/C=C/C=C/1C [zotarolimus]
Description: log2 fold change, soluble protein after heating vs DMSO (PISA); higher = thermal stabilisation; K562 cells, 10 uM, 30 min; active = over 0.2 and 3.5 SD of the protein, either way, in both replicates (recomputed). In short, it runs like this:
(§1)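 Aliquots of K562 cells (2×10^6 cells/mL) treated with 10 μM compound for 30 min were heated for 3 min over 48°C-58°C. After pooling and extraction in PBS with 0.5% NP-40 at 4°C, soluble protein from a 21,000xg, 90 min spin was quantified by TMTpro 16plex LC-MS/MS with channel sums equalised. Thermal stability is expressed against control samples, from duplicates, as a log2 fold change.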
For VPS18 (UniProt Q9P253), the log2 fold change was 0.024.

For TRAPPC11 (UniProt Q7Z392), the log2 fold change was 0.024.

Take VDAC1 (UniProt P21796): the log2 fold change is -0.01.

TNPO1 (UniProt Q92973): the log2 fold change is 0.012.

In the case of UGDH (UniProt O60701), the log2 fold change is 0.053.

UCHL5 (UniProt Q9Y5K5): the log2 fold change is 0.026.

Consider TP53BP1 isoform 2 (UniProt Q12888), for which the log2 fold change is 0.054.

As to VRK1 (UniProt Q99986), the log2 fold change was -0.123.

As for WEE1 (UniProt P30291), the log2 fold change is -0.068.

Consider VTI1A (UniProt Q96AJ9), for which the log2 fold change is -0.024.

As to WASHC2A (UniProt Q641Q2), the log2 fold change was -0.053.

Consider TMEM9 (UniProt Q9P0T7), for which the log2 fold change is 0.081.

Consider VPS33A (UniProt Q96AX1), for which the log2 fold change was 0.033.

On to TMEM70 (UniProt Q9BUB7), for which the log2 fold change was -0.009.

Turning to XRCC5 (UniProt P13010), the log2 fold change was 0.087.

As for TRAPPC3 (UniProt O43617), the log2 fold change is -0.037.

Consider TNPO3 (UniProt Q9Y5L0), for which the log2 fold change was 0.036.

On to TPM2 (UniProt P07951), for which the log2 fold change is 0.013.

UBE4B isoform 4 (UniProt O95155): the log2 fold change is -0.008.

As for USP14 (UniProt P54578), the log2 fold change is 0.04.

In the case of VPS50 (UniProt Q96JG6), the log2 fold change was 0.028.

TMEM87B (UniProt Q96K49): the log2 fold change was -0.108.

Take TMEM263 (UniProt Q8WUH6): the log2 fold change is -0.038.

For TYW1 (UniProt Q9NV66), the log2 fold change is 0.019.

As for VPS33B (UniProt Q9H267), the log2 fold change was 0.026.

Consider TMEM164 (UniProt Q5U3C3), for which the log2 fold change was -0.039.

On to WASH2P (UniProt Q6VEQ5), for which the log2 fold change was -0.029.

In the case of TOMM5 isoform 2 (UniProt Q8N4H5), the log2 fold change was 0.045.

Regarding TRIP10 isoform 2 (UniProt Q15642), the log2 fold change was 0.013.

As for TMEM106B (UniProt Q9NUM4), the log2 fold change was -0.082.

As to TMTC3 (UniProt Q6ZXV5), the log2 fold change is 0.006.

On to USP24 (UniProt Q9UPU5), for which the log2 fold change was 0.397 (active).

For VWA8 (UniProt A3KMH1), the log2 fold change was -0.027.

Take UBLCP1 (UniProt Q8WVY7): the log2 fold change was -0.008.

Regarding VARS2, A0A0G2JL52, the log2 fold change was 0.001.

For TRMT10A (UniProt Q8TBZ6), the log2 fold change is 0.054.

Compound in the next experiment: COc1cc(C(=O)O)ccc1NC(=O)[C@@H]1N[C@@H](CC(C)(C)C)[C@](C#N)(c2ccc(Cl)cc2F)[C@H]1c1cccc(Cl)c1F [idasanutlin]
The experiment is described as above. In short, it runs like this: as §1
Consider VPS18 (UniProt Q9P253), for which the log2 fold change is -0.053.

Turning to TRAPPC11 (UniProt Q7Z392), the log2 fold change is -0.039.

Take VDAC1 (UniProt P21796): the log2 fold change was -0.004.

As for TNPO1 (UniProt Q92973), the log2 fold change was -0.023.

Turning to UGDH (UniProt O60701), the log2 fold change was -0.043.

With UCHL5 (UniProt Q9Y5K5), the log2 fold change is -0.044.

With TP53BP1 isoform 2 (UniProt Q12888), the log2 fold change was 0.04.

For VRK1 (UniProt Q99986), the log2 fold change is -0.119.

Consider WEE1 (UniProt P30291), for which the log2 fold change was 0.356.

VTI1A (UniProt Q96AJ9): the log2 fold change is -0.023.

Take WASHC2A (UniProt Q641Q2): the log2 fold change was 0.063.

In the case of TMEM9 (UniProt Q9P0T7), the log2 fold change is 0.006.

Take VPS33A (UniProt Q96AX1): the log2 fold change is -0.039.

As for TMEM70 (UniProt Q9BUB7), the log2 fold change is -0.016.

For XRCC5 (UniProt P13010), the log2 fold change is 0.014.

As to TRAPPC3 (UniProt O43617), the log2 fold change was -0.025.

As for TNPO3 (UniProt Q9Y5L0), the log2 fold change is -0.074.

On to TPM2 (UniProt P07951), for which the log2 fold change was -0.026.

For UBE4B isoform 4 (UniProt O95155), the log2 fold change was -0.031.

With USP14 (UniProt P54578), the log2 fold change is -0.051.

As to VPS50 (UniProt Q96JG6), the log2 fold change was -0.157.

As for TMEM87B (UniProt Q96K49), the log2 fold change is -0.05.

Take TMEM263 (UniProt Q8WUH6): the log2 fold change was -0.09.

As to TYW1 (UniProt Q9NV66), the log2 fold change was -0.023.

Turning to VPS33B (UniProt Q9H267), the log2 fold change is -0.036.

For the target TMEM164 (UniProt Q5U3C3), the log2 fold change is -0.031.

For the target WASH2P (UniProt Q6VEQ5), the log2 fold change was -0.055.

Regarding TOMM5 isoform 2 (UniProt Q8N4H5), the log2 fold change is 0.137.

Consider TRIP10 isoform 2 (UniProt Q15642), for which the log2 fold change was 0.128.

TMEM106B (UniProt Q9NUM4): the log2 fold change was -0.032.

As for TMTC3 (UniProt Q6ZXV5), the log2 fold change is -0.03.

In the case of USP24 (UniProt Q9UPU5), the log2 fold change was -0.342 (active).

For the target VWA8 (UniProt A3KMH1), the log2 fold change was -0.119.

Regarding UBLCP1 (UniProt Q8WVY7), the log2 fold change is -0.013.

With VARS2, A0A0G2JL52, the log2 fold change is -0.04.

With TRMT10A (UniProt Q8TBZ6), the log2 fold change is -0.081.
